Results filed as inconclusive are left out. The source made the active and inactive calls. Unless noted, the call rests on the fitted dose curve; in most records, active means well fitted curve in the direction sought with a large enough effect; inconclusive means small, poorly fitted or top-dose-only effect, or another doubt; inactive means no such curve, though single readings can be large; an effect the other way counts as inactive or inconclusive.
Experiments:
[1] = target: T1, Hexokinase-4 (Homo sapiens) + Glucokinase regulatory protein (Homo sapiens) (UniProt P35557+Q14397); assay: qHTS assay for inhibitors of recombinant human GCK-GKRP interaction: Diaphorase-coupled assay (AID 743205)
Outline: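 A kinetic fluorescence read (Ex 525/Em 590 nm, every minute for 30 minutes) tracked resorufin from a G6PDH-diaphorase coupled GCK reaction. It contained 10 nM GST-GCK, 10 nM FLAG-GKRP, 5 mM glucose, 0.4 mM ATP in Hepes pH 7.6. Normalized to with/without-enzyme DMSO controls.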

[2] = target: T1, Hexokinase-4 (Homo sapiens) + Glucokinase regulatory protein (Homo sapiens); assay: qHTS assay for inhibitors of recombinant human GCK-GKRP interaction: ADP-Glo assay (AID 743206);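 further: plate controls were DMSO plus enzyme for no effect and no enzyme for full effect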
Outline: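 Pin-transferred compounds meet a 15 nM GST-GCK/15 nM FLAG-GKRP/2 uM S6P mix (dispense concentrations). ATP is then added to 0.4 mM final with 5 mM glucose, and the reaction runs 60 min at room temperature. ADP is quantified luminescently.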

[3] = target: T1, Hexokinase-4 (Homo sapiens) + Glucokinase regulatory protein (Homo sapiens); assay: qHTS assay for inhibitors of recombinant human GCK-GKRP interaction: HTRF assay (AID 743207);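 further: 0% = DMSO with GCK present and -100% = DMSO wells lacking GCK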
Outline: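 After 60 min equilibration at room temperature with anti-FLAG XL665 and anti-GST antibodies, FRET ratio (665/615 nm, excitation 320 nm) was read. Proteins: GST-GCK and FLAG-GKRP, each 5 nM, plus 2 uM S6P, pH 7.1 buffer; GCK-free wells define minimum signal.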

[4] = qHTS Assay for Identifying Gametocytocidal Compounds (AID 743244); further: potency means the concentration at half of the fitted maximal effect; conditions: P. falciparum 3D7 stage III-V gametocytes, alamarBlue, 72 h; max response: stronger effect = lower value
Outline: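 3D7 gametocytes, stages III–V, 20,000/well; cpd 72 h, 37 °C/5% CO2; + alamarBlue 24 h; fluor. Ex 525/Em 598.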

[5] = Natriuretic polypeptide receptor (hNpr1) antagonism - Pilot counterscreen GloSensor control cell line (AID 1347045; calls by dose curve; further: potency means the concentration at half of the fitted maximal effect)
Outline: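 Control counterscreen: luciferase cGMP-biosensor HEK293 cells (no Npr1) received compound for 30 min at room temperature after GloSensor substrate loading. Luminescence was measured before and 20 min after soluble guanylyl cyclase activation by 50 uM nitroprusside.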

[6] = target: T2, Tyrosine-protein phosphatase non-receptor type substrate 1 (Homo sapiens) + Leukocyte surface antigen CD47 (Homo sapiens) (UniProt P78324+Q08722); assay: CD47-SIRPalpha protein protein interaction - LANCE assay qHTS validation (AID 1347057; active means well fitted curve in the direction sought with a large enough effect in the signal ratio, with a control signal flat, not every such curve was filed as active; the % refers to the signal ratio; further: series mostly up to about 38 µM; 0% is about no effect)
Outline: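 Inhibition of soluble CD47/SIRPalpha ectodomain association by titrated compounds, measured as 665/615 nm time-resolved FRET ratio after sequential 30 min room-temperature incubations.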

[7] = target: T2, Tyrosine-protein phosphatase non-receptor type substrate 1 (Homo sapiens) + Leukocyte surface antigen CD47 (Homo sapiens); assay: CD47-SIRPalpha protein protein interaction - HTRF assay qHTS validation (AID 1347058; active means well fitted curve in the direction sought with a large enough effect in the signal ratio, not every such curve was filed as active; the % refers to the signal ratio; further: series mostly up to about 38 µM; 0% is about no effect)
Outline: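 Soluble extracellular domains (6His-CD47, Avi-tag-biotinylated SIRPalpha) in PBS pH 7.4 with 0.05% IGEPAL CA-630. Compounds were preincubated 30 min at RT with CD47 and anti-His-Eu, then SIRPalpha and SAV-XL665 were added. TR-FRET 665/615 ratio.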

[8] = target: T2, Tyrosine-protein phosphatase non-receptor type substrate 1 (Homo sapiens) + Leukocyte surface antigen CD47 (Homo sapiens); assay: CD47-SIRPalpha protein protein interaction - Alpha assay qHTS validation (AID 1347059);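 further: bead proximity luminescence from CD47 binding SIRPalpha after compound preincubation with SIRPalpha; on the % scale 0 is the no-effect control and ±100 the full control effect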
Outline: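 AlphaScreen signal between CD47-His (12.5 nM) and biotin-SIRPalpha (25 nM) soluble extracellular domains, bead-captured via Ni-NTA and streptavidin. Compounds, in 7-point titrations, met SIRPalpha 30 min before CD47; PBS pH 7.4 with 0.05% IGEPAL.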

[9] = target: Parathyroid hormone/parathyroid hormone-related peptide receptor (Homo sapiens) (UniProt Q03431); assay: qHTS for PTHR1 Agonists: Optimization Screen against the NCGC LOPAC library (AID 1347079);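 further: GloSensor cAMP luminescence in HEK-293 GP2 cells expressing human PTHR1 with IBMX; 0% is about no effect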
Outline: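 HEK-293 GP2 cells, PTHR1 + GloSensor cAMP; 3000 cells/well, o/n. Luciferin + IBMX 0.5mM each (stock), 1 hr 37C. Cpd titration, 1 hr 37C. Lum after 15 min RT. Ctrl M-PTH(1-15) top 10uM.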

[10] = target: Lysine-specific demethylase 5B (Homo sapiens) (UniProt Q9UGL1); assay: Optimization screen for KDM5B Histone Demethylases FDH coupled qHTS against the LOPAC library (AID 1347166); further: 0% is about no effect
Outline: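 KDM5BDeltaAP (200nM final) in 50mM HEPES pH 7.5, 0.01% Tween-20 was preincubated with compound for 10 min at room temperature. A substrate mix of 12.5uM H3K4Me3, 25uM a-ketoglutarate, ascorbate, Fe2+, NAD+ and formaldehyde dehydrogenase was then added. NADH fluorescence (340/450 nm) was read initially and after 30 min.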

[11] = qHTS for inhibitors of adenylyl cyclases using a fission yeast platform: a pilot screen against the NCATS LOPAC library (AID 1347410);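 further: plate controls were DMSO vehicle for no effect and DPI positive control for full effect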
Outline: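 GFP from fbp1-GFP reporter, read by Acumen laser cytometry, indicates AC inhibition in fission yeast expressing AC9, GNAS and PDE4D2. Cells grown 18 h in the dark at 30C with compounds, final up to 57 uM.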

[12] = target: Single-stranded DNA cytosine deaminase (Homo sapiens) (UniProt Q9GZX7); assay: Validation qHTS assay for inhibitors of Activation Induced Cytidine Deaminase (AID): AID signal (AID 1347429); further: on the % scale 0 is the no-effect control and ±100 the full control effect
Outline: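 Compounds (final up to 114 uM) preincubated with AID plus UDG; 250 nM DJC20/DJC23 substrate mix (4x stock) added, 4 hr at room temperature, then NaOH, 30 min. Read 1 fluorescence at 540 nm excitation, 590 nm emission.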

[13] = Primary qHTS for inhibitors of La Crosse Virus (LACV) - induced cell death in SH-SY5Y cells (AID 1508616);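 further: top concentration of the series differs between compounds; 0% = infected DMSO wells and 100% = uninfected DMSO wells; higher means more rescue of cells from virus-induced death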
Outline: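 Rescue of virus-induced death was read as ATPLite luminescence after 6 days at 37C, scaled between DMSO wells with LACV and without virus. Cells were SH-SY5Y, 6000/well, infected at 0.01 MOI after compound addition.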

[14] = target: Calcium and integrin-binding protein 1 (Homo sapiens) (UniProt Q99828); assay: Validation qHTS for Identification of Calcium Integrin Binding protein 1 (CIB1) Competitor (AID 1508618); further: on the % scale 0 is the no-effect control and ±100 the full control effect
Outline: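 Fluorescence polarization with 1 uM CIB1-GST and 100 nM FITC-alphaIIb peptide in HEPES pH 7.4, NaCl, 5 mM CaCl2, Tween20. Compounds at up to 114 uM final, preincubated with protein 15 min; read after 15 min more at RT.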

[15] = Counterscreen qHTS for small molecule stabilizers of the endoplasmic reticulum resident proteome: GLuc-NoTag assay (AID 1508627);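 further: SH-SY5Y cells given compound then 100 nM thapsigargin to empty ER calcium; series mostly up to about 76 µM; 0% = thapsigargin alone and -100% = DMSO vehicle control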
Outline: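 Counterscreen line: SH-SY5Y-GLuc-NoTag cells, treated with compound 19 hr before a 4 hr, 100 nM thapsigargin calcium depletion. Secreted Gaussia luciferase in the medium was measured by luminescence after coelenterazine was added (0.07x final), with cells unlysed.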

[16] = Cell Viability qHTS for small molecule stabilizers of the endoplasmic reticulum resident proteome (AID 1508629); conditions: cell viability counter-screen, 100 nM thapsigargin for final 4 h;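 further: human SH-SY5Y neuroblastoma cells carrying the GLuc-SERCaMP reporter; compound exposure about 46 h in total before the viability read; on the % scale 0 is the no-effect control and ±100 the full control effect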
Papain (Carica papaya) = Papain (Carica papaya) (UniProt P00784); assay: Primary qHTS assay for inhibitors of the protease papain (AID 1645873)
[17] = target: Metallo-beta-lactamase type 2 (Klebsiella pneumoniae) (UniProt C7C422); assay: qHTS to identify inhibitors of the New Delhi Metallo-beta-lactamase (NDM): assay validation screen against the NCATS LOPAC Collection (AID 1794843)
Outline: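 NDM-1 at 2 nM final in 50 mM HEPES pH 7.0, 1 uM ZnSO4, 0.01% Tween20, preincubated with LOPAC compounds pinned in DMSO; 50 uM nitrocefin (stock) added. Hydrolysis read as absorbance at 485 nm in the plateau phase.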

[18] = target: Glutathione peroxidase 1 (Homo sapiens) (UniProt P07203); assay: Primary qHTS Assay for Inhibitors of Recombinant Selenoprotein Glutathione Peroxidase 1 (GPX1) (AID 1845191); further: on the % scale 0 is the no-effect control and ±100 the full control effect; nearly all actives have a fitted effect of over 65% in size
Outline: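 NADPH consumption tracked by fluorescence at 340/450 nm between t=0 and t=15 min, room temperature. Final mix: 10 nM GPX1, 100 nM glutathione reductase, 1 mM GSH, 0.5 mM NADPH, 0.5 mM cumene hydroperoxide, 0.01% BSA; 30 min compound–enzyme preincubation.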

[19] = target: Phospholipid hydroperoxide glutathione peroxidase GPX4 (Homo sapiens) (UniProt P36969); assay: Primary qHTS Assay for Inhibitors of Recombinant Selenoprotein Glutathione Peroxidase 4 (GPX4) (AID 1845192); conditions: outcome: dose series up to 50 µM unless noted; further: series mostly up to about 50 µM; on the % scale 0 is the no-effect control and ±100 the full control effect; nearly all actives have a fitted effect of over 65% in size
Outline: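 NADPH consumption followed by fluorescence at 340/450 nm, t=0 and after 15 min at room temperature. Reaction started with cumene hydroperoxide (0.5 mM final) after 30 min compound–GPX4 preincubation; final 200 nM GPX4, 100 nM GR, 1 mM GSH, 0.5 mM NADPH.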

T2 sequence (P78324 whole entry, looked up, the tested form may be a part): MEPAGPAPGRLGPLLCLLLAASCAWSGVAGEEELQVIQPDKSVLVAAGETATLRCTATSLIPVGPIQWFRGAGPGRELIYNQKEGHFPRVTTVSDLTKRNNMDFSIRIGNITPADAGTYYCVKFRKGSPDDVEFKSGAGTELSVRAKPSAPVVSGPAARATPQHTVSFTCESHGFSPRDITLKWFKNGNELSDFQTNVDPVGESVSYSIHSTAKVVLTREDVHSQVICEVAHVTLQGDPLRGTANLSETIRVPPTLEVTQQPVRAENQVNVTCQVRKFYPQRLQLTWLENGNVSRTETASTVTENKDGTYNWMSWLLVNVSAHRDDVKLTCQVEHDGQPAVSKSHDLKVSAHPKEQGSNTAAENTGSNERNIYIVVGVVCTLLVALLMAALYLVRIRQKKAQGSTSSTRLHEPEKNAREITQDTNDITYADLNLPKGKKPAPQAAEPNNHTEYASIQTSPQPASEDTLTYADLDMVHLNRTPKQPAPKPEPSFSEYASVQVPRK
T2 sequence (Q08722 whole entry, looked up, the tested form may be a part): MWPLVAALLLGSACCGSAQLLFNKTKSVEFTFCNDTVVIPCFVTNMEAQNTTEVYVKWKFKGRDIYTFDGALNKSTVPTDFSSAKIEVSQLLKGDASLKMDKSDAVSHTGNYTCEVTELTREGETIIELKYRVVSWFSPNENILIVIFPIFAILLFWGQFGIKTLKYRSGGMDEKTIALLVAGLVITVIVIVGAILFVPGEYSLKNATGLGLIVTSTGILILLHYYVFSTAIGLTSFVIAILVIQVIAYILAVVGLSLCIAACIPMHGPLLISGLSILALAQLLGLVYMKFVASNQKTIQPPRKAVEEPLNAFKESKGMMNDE
T1 sequence (P35557 whole entry, looked up): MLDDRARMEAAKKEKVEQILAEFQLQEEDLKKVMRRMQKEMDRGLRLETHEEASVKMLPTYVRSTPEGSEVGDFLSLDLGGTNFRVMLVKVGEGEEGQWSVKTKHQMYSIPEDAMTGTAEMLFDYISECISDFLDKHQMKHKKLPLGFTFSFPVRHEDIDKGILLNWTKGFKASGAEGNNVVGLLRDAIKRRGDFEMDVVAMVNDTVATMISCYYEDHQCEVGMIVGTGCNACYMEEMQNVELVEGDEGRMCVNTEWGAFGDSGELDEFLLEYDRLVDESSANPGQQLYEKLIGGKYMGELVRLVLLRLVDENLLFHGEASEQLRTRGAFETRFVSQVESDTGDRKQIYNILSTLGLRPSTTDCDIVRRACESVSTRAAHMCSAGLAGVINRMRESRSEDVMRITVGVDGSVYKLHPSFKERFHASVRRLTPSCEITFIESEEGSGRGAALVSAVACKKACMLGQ
T1 sequence (Q14397 whole entry, looked up): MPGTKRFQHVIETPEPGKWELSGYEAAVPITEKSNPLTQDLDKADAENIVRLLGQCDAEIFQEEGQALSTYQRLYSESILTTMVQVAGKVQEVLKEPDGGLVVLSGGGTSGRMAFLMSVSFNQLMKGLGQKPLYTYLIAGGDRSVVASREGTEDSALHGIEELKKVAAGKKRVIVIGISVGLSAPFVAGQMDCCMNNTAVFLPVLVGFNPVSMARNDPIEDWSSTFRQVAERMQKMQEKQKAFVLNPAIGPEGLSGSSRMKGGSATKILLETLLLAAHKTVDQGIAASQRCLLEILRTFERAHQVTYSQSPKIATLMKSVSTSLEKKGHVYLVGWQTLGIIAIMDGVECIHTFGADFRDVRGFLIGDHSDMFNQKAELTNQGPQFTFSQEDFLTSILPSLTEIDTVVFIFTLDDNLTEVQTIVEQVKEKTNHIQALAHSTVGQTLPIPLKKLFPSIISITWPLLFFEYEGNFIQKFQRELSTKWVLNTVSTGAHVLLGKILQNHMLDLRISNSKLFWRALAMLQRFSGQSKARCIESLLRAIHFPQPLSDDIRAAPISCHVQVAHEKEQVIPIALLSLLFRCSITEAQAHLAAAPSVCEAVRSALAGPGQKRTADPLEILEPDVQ
Sequence of Lysine-specific demethylase 5B (Homo sapiens) (Q9UGL1 whole entry, looked up): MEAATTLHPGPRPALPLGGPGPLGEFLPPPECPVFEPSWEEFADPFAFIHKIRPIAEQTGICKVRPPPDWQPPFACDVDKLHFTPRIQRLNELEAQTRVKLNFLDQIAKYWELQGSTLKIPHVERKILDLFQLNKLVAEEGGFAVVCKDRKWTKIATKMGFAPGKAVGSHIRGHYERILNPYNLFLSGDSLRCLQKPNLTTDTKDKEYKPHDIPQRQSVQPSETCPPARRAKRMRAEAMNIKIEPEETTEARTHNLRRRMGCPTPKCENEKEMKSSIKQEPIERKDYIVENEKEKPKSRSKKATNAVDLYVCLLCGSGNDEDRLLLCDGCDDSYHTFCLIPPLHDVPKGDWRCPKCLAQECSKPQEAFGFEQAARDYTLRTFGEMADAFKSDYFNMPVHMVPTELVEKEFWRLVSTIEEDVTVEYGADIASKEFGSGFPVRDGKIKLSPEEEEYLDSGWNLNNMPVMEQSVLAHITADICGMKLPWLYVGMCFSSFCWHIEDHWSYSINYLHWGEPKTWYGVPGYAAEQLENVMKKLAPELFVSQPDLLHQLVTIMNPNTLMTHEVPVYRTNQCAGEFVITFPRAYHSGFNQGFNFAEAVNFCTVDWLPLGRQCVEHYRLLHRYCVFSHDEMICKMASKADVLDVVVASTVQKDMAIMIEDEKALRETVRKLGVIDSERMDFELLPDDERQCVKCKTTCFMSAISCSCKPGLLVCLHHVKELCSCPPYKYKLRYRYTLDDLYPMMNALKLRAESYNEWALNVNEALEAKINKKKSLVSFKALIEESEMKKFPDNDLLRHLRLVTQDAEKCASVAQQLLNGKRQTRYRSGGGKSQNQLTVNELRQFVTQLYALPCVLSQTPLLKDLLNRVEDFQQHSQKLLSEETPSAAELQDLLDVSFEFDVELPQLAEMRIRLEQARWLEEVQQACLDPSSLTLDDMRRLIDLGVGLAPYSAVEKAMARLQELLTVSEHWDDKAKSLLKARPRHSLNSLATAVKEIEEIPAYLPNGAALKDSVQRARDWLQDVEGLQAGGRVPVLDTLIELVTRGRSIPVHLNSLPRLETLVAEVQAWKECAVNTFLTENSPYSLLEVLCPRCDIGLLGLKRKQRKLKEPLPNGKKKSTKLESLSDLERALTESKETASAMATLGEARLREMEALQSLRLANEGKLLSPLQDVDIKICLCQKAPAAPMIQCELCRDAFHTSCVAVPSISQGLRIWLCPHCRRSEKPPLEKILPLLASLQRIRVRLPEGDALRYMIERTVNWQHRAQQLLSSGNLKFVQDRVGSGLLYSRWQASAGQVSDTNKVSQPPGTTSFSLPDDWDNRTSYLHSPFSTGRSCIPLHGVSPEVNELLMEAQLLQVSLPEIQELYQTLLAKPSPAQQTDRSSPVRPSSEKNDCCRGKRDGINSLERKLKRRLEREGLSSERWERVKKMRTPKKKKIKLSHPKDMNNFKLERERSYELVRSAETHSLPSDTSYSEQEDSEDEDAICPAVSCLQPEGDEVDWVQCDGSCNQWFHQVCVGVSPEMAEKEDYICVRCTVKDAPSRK
Sequence of Glutathione peroxidase 1 (Homo sapiens) (P07203 whole entry, looked up): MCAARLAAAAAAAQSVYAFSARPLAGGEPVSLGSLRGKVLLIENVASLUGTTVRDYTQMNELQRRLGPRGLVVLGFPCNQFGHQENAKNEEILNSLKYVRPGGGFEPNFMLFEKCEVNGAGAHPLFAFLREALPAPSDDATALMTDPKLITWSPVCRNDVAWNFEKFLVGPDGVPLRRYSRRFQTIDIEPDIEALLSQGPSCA
Sequence of Parathyroid hormone/parathyroid hormone-related peptide receptor (Homo sapiens) (Q03431 whole entry, looked up): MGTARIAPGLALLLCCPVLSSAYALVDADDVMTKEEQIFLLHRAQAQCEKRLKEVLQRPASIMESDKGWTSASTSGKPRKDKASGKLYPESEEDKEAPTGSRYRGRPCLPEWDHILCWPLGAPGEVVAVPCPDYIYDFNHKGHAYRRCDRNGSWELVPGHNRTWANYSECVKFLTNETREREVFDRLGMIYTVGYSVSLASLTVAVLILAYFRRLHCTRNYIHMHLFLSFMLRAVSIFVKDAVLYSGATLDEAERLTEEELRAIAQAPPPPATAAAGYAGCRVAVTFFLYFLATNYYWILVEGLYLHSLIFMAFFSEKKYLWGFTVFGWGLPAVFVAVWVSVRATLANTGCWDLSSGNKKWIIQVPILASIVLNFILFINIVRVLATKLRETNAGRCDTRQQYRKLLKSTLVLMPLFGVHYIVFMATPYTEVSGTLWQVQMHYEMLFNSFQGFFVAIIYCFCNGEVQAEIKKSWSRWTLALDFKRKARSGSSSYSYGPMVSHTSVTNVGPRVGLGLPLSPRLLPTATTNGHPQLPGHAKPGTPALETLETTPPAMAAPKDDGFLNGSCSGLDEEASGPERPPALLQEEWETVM
Sequence of Metallo-beta-lactamase type 2 (Klebsiella pneumoniae) (C7C422 whole entry, looked up): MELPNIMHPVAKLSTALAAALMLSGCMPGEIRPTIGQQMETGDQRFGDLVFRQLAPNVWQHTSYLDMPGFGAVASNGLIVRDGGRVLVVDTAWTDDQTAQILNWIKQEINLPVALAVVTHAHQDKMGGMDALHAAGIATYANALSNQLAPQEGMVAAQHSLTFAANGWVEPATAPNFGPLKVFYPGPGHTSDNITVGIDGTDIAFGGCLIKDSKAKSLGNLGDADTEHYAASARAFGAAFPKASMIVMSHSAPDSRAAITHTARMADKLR
Sequence of Phospholipid hydroperoxide glutathione peroxidase GPX4 (Homo sapiens) (P36969 whole entry, looked up): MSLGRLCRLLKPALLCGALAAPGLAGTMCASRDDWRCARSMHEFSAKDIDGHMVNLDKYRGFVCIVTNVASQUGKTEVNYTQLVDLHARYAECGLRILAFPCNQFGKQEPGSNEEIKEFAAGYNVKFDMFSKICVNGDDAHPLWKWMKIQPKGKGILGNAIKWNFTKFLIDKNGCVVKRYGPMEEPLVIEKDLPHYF
Sequence of Single-stranded DNA cytosine deaminase (Homo sapiens) (Q9GZX7 whole entry, looked up): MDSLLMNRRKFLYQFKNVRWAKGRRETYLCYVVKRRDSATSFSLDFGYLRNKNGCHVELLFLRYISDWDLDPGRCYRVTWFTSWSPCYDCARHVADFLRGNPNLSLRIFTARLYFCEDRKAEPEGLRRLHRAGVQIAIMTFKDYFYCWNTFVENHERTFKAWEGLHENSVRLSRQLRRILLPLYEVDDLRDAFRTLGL

S=C(Nc1ccccc1)Nc1nccs1
inactive: outcome [1] | outcome [2] | outcome [3] | outcome [6] | outcome [7] | Potency [8] | outcome [9] | outcome [10] | outcome [11] | Potency [12] | outcome [13] | outcome [14] | Potency [15] | max response [16] -3.94% | Potency (Papain (Carica papaya)) | Potency [17] | Potency [18] | Potency [19]
active: Potency [4] 1.58 µM | Potency [5] 13.1 µM
